# Several values for one entry are separate records, joined by “and”; a condition that tells them apart may be missing. Identical values can stand only once.
# System: H9c2
# Test: protection of cardiomyocytes from stress damage, SAR follow-up, cell-based, panel, H9c2 and HL-1, ATP luminescence, set 2 (AID 651871);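 further: cells exposed to stressor for 2 h before ATP readout; reference of the scale not given here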
# Details: H9c2/HL-1 cardiomyocytes, 2-deoxyglucose stress, with 2-deoxyglucose; run 11, at 79 µM (top of the series)
row,SMILES,activity (protection/inhibition)
1,CCOC(=O)c1cccc(NC(=O)CNC(=O)c2cc(-c3cc(OC)c(OC)c(OC)c3)nc3ccccc23)c1,112%
2,COc1ccc2nc(-c3cc(OC)c(OC)c(OC)c3)cc(C(=O)NCC(=O)Nc3ccc(C(C)=O)cc3)c2c1,68.6%
3,COc1ccc2c(c1OC)C(=O)N1c3ccccc3C(=O)N(Cc3cccc(Cl)c3Cl)C21 (stereo not drawn),89.7% and 82.5% and -2.54%
